# From the supplement of paper PMC4466140
# Biological target: ScBbc1
# Test: SPOT peptide array binding signal intensity (averaged, normalized) (arbitrary units (background-subtracted, floor 0; scale differs between SH3 domains)); higher = stronger binding of the SH3 domain to the peptide
# Summary of the method: (§1)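 GST-fused SH3 domains from four yeast species were expressed in E. coli BL21(DE3), purified on glutathione Sepharose and incubated at 10 μg/ml overnight at 4°C in TBS-based blocking buffer on cellulose membranes carrying synthetic 15-mer peptides, with cysteines replaced by serines. Bound protein was detected with anti-GST antibody, an HRP anti-mouse secondary and luminol, then imaged and quantified with Genespotter. Binding signal is the normalized, background-subtracted spot intensity averaged over replicates, in arbitrary units that differ between domains.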
row,Binder,SPOT peptide array binding signal intensity
1,VGFRLALKFPSRITG,11.5

# Biological target: ScBem1-D1
# Test: as above
# Summary of the method: as §1
row,Binder,SPOT peptide array binding signal intensity
1,VGFRLALKFPSRITG,60

# Biological target: ScBzz1-D1
# Test: as above
# Summary of the method: as §1
row,Binder,SPOT peptide array binding signal intensity
1,VGFRLALKFPSRITG,188

# Biological target: ScBzz1-D2
# Test: as above
# Summary of the method: as §1
row,Binder,SPOT peptide array binding signal intensity
1,VGFRLALKFPSRITG,649

# Biological target: ScCyk3
# Test: as above
# Summary of the method: as §1
row,Binder,SPOT peptide array binding signal intensity
1,VGFRLALKFPSRITG,137

# Biological target: ScFus1
# Test: as above
# Summary of the method: as §1
row,Binder,SPOT peptide array binding signal intensity
1,VGFRLALKFPSRITG,3260

# Biological target: ScHof1
# Test: as above
# Summary of the method: as §1
row,Binder,SPOT peptide array binding signal intensity
1,VGFRLALKFPSRITG,7.5

# Biological target: ScHse1
# Test: as above
# Summary of the method: as §1
row,Binder,SPOT peptide array binding signal intensity
1,VGFRLALKFPSRITG,3980

# Biological target: ScLsb1
# Test: as above
# Summary of the method: as §1
row,Binder,SPOT peptide array binding signal intensity
1,VGFRLALKFPSRITG,12

# Biological target: ScLsb2
# Test: as above
# Summary of the method: as §1
row,Binder,SPOT peptide array binding signal intensity
1,VGFRLALKFPSRITG,38

# Biological target: ScLsb3
# Test: as above
# Summary of the method: as §1
row,Binder,SPOT peptide array binding signal intensity
1,VGFRLALKFPSRITG,1230

# Biological target: ScLsb4
# Test: as above
# Summary of the method: as §1
row,Binder,SPOT peptide array binding signal intensity
1,VGFRLALKFPSRITG,152

# Biological target: ScMyo3
# Test: as above
# Summary of the method: as §1
row,Binder,SPOT peptide array binding signal intensity
1,VGFRLALKFPSRITG,8.5

# Biological target: ScMyo5
# Test: as above
# Summary of the method: as §1
row,Binder,SPOT peptide array binding signal intensity
1,VGFRLALKFPSRITG,26.5

# Biological target: ScNbp2
# Test: as above
# Summary of the method: as §1
row,Binder,SPOT peptide array binding signal intensity
1,VGFRLALKFPSRITG,1400

# Biological target: ScPex13
# Test: as above
# Summary of the method: as §1
row,Binder,SPOT peptide array binding signal intensity
1,VGFRLALKFPSRITG,67.8

# Biological target: ScRvs167
# Test: as above
# Summary of the method: as §1
row,Binder,SPOT peptide array binding signal intensity
1,VGFRLALKFPSRITG,180

# Biological target: ScSho1
# Test: as above
# Summary of the method: as §1
row,Binder,SPOT peptide array binding signal intensity
1,VGFRLALKFPSRITG,3930

# Biological target: ScSla1-D1-D2
# Test: as above
# Summary of the method: as §1
row,Binder,SPOT peptide array binding signal intensity
1,VGFRLALKFPSRITG,561

# Biological target: ScSla1-D3
# Test: as above
# Summary of the method: as §1
row,Binder,SPOT peptide array binding signal intensity
1,VGFRLALKFPSRITG,246

# Biological target: SpAbp1-D1
# Test: as above
# Summary of the method: as §1
row,Binder,SPOT peptide array binding signal intensity
1,VGFRLALKFPSRITG,658

# Biological target: SpBbc1
# Test: as above
# Summary of the method: as §1
row,Binder,SPOT peptide array binding signal intensity
1,VGFRLALKFPSRITG,97.5

# Biological target: SpBzz1-D1
# Test: as above
# Summary of the method: as §1
row,Binder,SPOT peptide array binding signal intensity
1,VGFRLALKFPSRITG,1110

# Biological target: SpBzz1-D2
# Test: as above
# Summary of the method: as §1
row,Binder,SPOT peptide array binding signal intensity
1,VGFRLALKFPSRITG,111

# Biological target: SpCyk3
# Test: as above
# Summary of the method: as §1
row,Binder,SPOT peptide array binding signal intensity
1,VGFRLALKFPSRITG,75

# Biological target: SpHof1
# Test: as above
# Summary of the method: as §1
row,Binder,SPOT peptide array binding signal intensity
1,VGFRLALKFPSRITG,620

# Biological target: SpHof1-2
# Test: as above
# Summary of the method: as §1
row,Binder,SPOT peptide array binding signal intensity
1,VGFRLALKFPSRITG,179

# Biological target: SpHof1-3
# Test: as above
# Summary of the method: as §1
row,Binder,SPOT peptide array binding signal intensity
1,VGFRLALKFPSRITG,2110

# Biological target: SpHse1
# Test: as above
# Summary of the method: as §1
row,Binder,SPOT peptide array binding signal intensity
1,VGFRLALKFPSRITG,1790

# Biological target: SpLsb1
# Test: as above
# Summary of the method: as §1
row,Binder,SPOT peptide array binding signal intensity
1,VGFRLALKFPSRITG,40.5

# Biological target: SpLsb4
# Test: as above
# Summary of the method: as §1
row,Binder,SPOT peptide array binding signal intensity
1,VGFRLALKFPSRITG,913

# Biological target: SpMyo1
# Test: as above
# Summary of the method: as §1
row,Binder,SPOT peptide array binding signal intensity
1,VGFRLALKFPSRITG,41

# Biological target: SpNbp2
# Test: as above
# Summary of the method: as §1
row,Binder,SPOT peptide array binding signal intensity
1,VGFRLALKFPSRITG,2320

# Biological target: SpPex13
# Test: as above
# Summary of the method: as §1
row,Binder,SPOT peptide array binding signal intensity
1,VGFRLALKFPSRITG,578

# Biological target: SpRvs167
# Test: as above
# Summary of the method: as §1
row,Binder,SPOT peptide array binding signal intensity
1,VGFRLALKFPSRITG,161

# Biological target: SpSla1-D1-D2
# Test: as above
# Summary of the method: as §1
row,Binder,SPOT peptide array binding signal intensity
1,VGFRLALKFPSRITG,17

# Biological target: SpSla1-D3
# Test: as above
# Summary of the method: as §1
row,Binder,SPOT peptide array binding signal intensity
1,VGFRLALKFPSRITG,260
